Test [1] addresses Bile acid receptor (Homo sapiens) (UniProt Q96RI1). The experiment in a line: ATG_IR1_CIS: Attagene CIS-FACTORIAL HepG2 Assay for human Nuclear Receptor Subfamily 1 Group H Member 4 (NR1H4), IR1 submotif (AID 2282946). As to conditions: IR1 reporter transcription, actives raise or lower the signal. A digest of the protocol:
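Readout: reporter transcript levels by RT-PCR with fluorescent capillary electrophoresis, from HepG2 cells transiently transfected with multiplexed cis-regulated reporters and dosed 24 h. Gain- or loss-of-signal fitted versus DMSO negative control.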

Test [2] can be described thus: ATG_GRE_CIS: Attagene CIS-FACTORIAL HepG2 Assay for human Glucocorticoid Response Elements (GRE) (AID 2282947). The note with it: HepG2 GRE cis-reporter, Attagene multiplex mRNA; actives raise or lower the signal. A digest of the protocol:
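HepG2, transient cis-reporter transfection, 24 h. Reporter mRNA: RT-PCR then CE, fluorescence. Fit both directions vs DMSO.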

Test [3] can be described thus: ATG_ISRE_CIS: Attagene CIS-FACTORIAL HepG2 Assay for human Interferon Regulatory Factor 1 (IRF1) binding to an Interferon-Stimulated Response Element (ISRE) (AID 2282948). The note with it: HepG2 ISRE cis-reporter (Attagene), mRNA transcription readout; actives raise or lower the signal. A digest of the protocol: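 Multiplexed mRNA reporter readout in human liver HepG2 cells: cis-element-driven reporters transfected, compound added for 24 h, transcripts amplified, fluorescently labelled and sized by capillary electrophoresis; curve fitting bidirectional against DMSO.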

A short description of test [4]: ATG_M_32_CIS: Attagene CIS-FACTORIAL HepG2 Assay for M32 Transcription Factor (Internal Marker) (AID 2282949).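 Note: background control marker of the multiplexed CIS panel rather than a real target.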 The note with it: HepG2 Attagene cis-factorial M32 reporter, mRNA; actives raise or lower the signal. A digest of the protocol: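 Using DMSO as baseline, bidirectional curve fits were applied to reporter mRNA signals. These came from transiently transfected HepG2 cells exposed for 24 h, with RNA analysed by RT-PCR, FAM primer extension, HpaI digestion and CE.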

Test [5] can be described thus: ATG_M_06_CIS: Attagene CIS-FACTORIAL HepG2 Assay for M06 Transcription Factor (Internal Marker) (AID 2282950). As to conditions: HepG2 Attagene CIS-FACTORIAL M06 internal marker reporter; actives raise or lower the signal. A digest of the protocol:
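Steps: transfect HepG2 with multiplexed cis-element reporter constructs; dose chemical 24 h; extract RNA with DNase treatment; reverse-transcribe, PCR-amplify, 6-FAM label, HpaI digest; separate fragments by capillary electrophoresis. Activity fitted both directions versus DMSO.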

Test [6] addresses Hepatocyte nuclear factor 6 (Homo sapiens) (UniProt Q9UBC0). The experiment in a line: ATG_HNF6_CIS: Attagene CIS-FACTORIAL HepG2 Assay for human Hepatocyte Nuclear Factor 6 (HNF6) (AID 2282952). As to conditions: HepG2 Attagene cis-factorial HNF6 reporter transcription; actives raise or lower the signal. A digest of the protocol: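 Activity values derive from bidirectional fitting against DMSO of reporter mRNA levels, measured by capillary electrophoresis of labelled RT-PCR products from HepG2 cells exposed 24 h.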

Test [7] addresses Heat shock factor protein 1 (Homo sapiens) (UniProt Q00613). Description: ATG_HSE_CIS: Attagene CIS-FACTORIAL HepG2 Assay for human Heat Shock Transcription Factor 1 (HSE) (AID 2282953). The note with it: HepG2 HSE cis-reporter, Attagene RNA transcription; actives raise or lower the signal. A digest of the protocol: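 Cells were transfected with cis-element-driven reporter constructs, dosed for 24 h, then total RNA was reverse-transcribed and reporter cDNA amplified, FAM-labelled and digested with HpaI. Fragments were resolved by capillary electrophoresis; gain or loss was fitted against DMSO.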

Test [8] in a line: ATG_MRE_CIS: Attagene CIS-FACTORIAL HepG2 Assay for human Metal Responsive Element (MRE) (AID 2282954). As to conditions: HepG2 MRE cis-reporter transcription, Attagene multiplex; actives raise or lower the signal. A digest of the protocol: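 Readout: capillary electrophoresis of 6-FAM-labelled, HpaI-digested RT-PCR reporter products. System: HepG2 cells carrying transient multiplexed cis reporters, dosed 24 h. Analysis: bidirectional fit, DMSO baseline.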

A short description of test [9]: ATG_PBREM_CIS: Attagene CIS-FACTORIAL HepG2 Assay for human Phenobarbital-responsive Enhancer Module (PBREM) (AID 2282955). As to conditions: HepG2 PBREM cis-reporter, Attagene multiplexed transcription; actives raise or lower the signal. A digest of the protocol:
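Transfected liver-derived HepG2 cells exposed 24 h; PBREM reporter transcript quantified via RT-PCR and capillary electrophoresis, with activity in either direction referenced to DMSO.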

Test [10] concerns the target Paired box protein Pax-6 (Homo sapiens) (UniProt P26367). Description: ATG_Pax6_CIS: Attagene CIS-FACTORIAL HepG2 Assay for human Paired Box 6 (PAX6) (AID 2282956). The note with it: HepG2 CIS-FACTORIAL PAX6 reporter transcription, RNA readout; actives raise or lower the signal. A digest of the protocol:
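Fluorescent RT-PCR products separated by capillary electrophoresis report PAX6-linked promoter mRNA in HepG2 cells 24 h post-dose. Curves fitted bidirectionally, DMSO as negative control.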

Test [11] is described as follows: ATG_PXRE_CIS: Attagene CIS-FACTORIAL HepG2 Assay for human Pregnane X Receptor Element (PXRE) (AID 2282957). The note with it: HepG2 Attagene CIS-FACTORIAL PXRE reporter, mRNA; actives raise or lower the signal. A digest of the protocol:
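Fluorescent capillary electrophoresis of amplified reporter cDNA gave the signal, collected 24 h after dosing HepG2 cells that held transfected cis-element reporter constructs.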

Test [12] can be described thus: ATG_Sox_CIS: Attagene CIS-FACTORIAL HepG2 Assay for human SRY-box transcription factor (SOX) (AID 2282960). As to conditions: HepG2 Attagene cis-factorial SOX reporter, mRNA; actives raise or lower the signal. A digest of the protocol: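 Gain- or loss-of-signal endpoint, fitted bidirectionally with DMSO as negative control. Based on reporter mRNA from transfected HepG2 cells harvested 24 h post-treatment and quantified via RT-PCR and capillary electrophoresis.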

Test [13] addresses Transcription factor Sp1 (Homo sapiens) (UniProt P08047). The experiment in a line: ATG_Sp1_CIS: Attagene CIS-FACTORIAL HepG2 Assay for human Specificity Protein 1 (Sp1) (AID 2282961). As to conditions: HepG2 Sp1 cis-reporter transcription, actives raise or lower the signal. A digest of the protocol: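 Endpoint reflects endogenous Sp1 transcriptional activity, not an exogenous fusion protein: HepG2 cells with transfected cis-regulated reporters, 24 h dosing, RT-PCR/capillary electrophoresis mRNA read-out, DMSO-normalised bidirectional fit.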

The nature of test [14]: ATG_SREBP_CIS: Attagene CIS-FACTORIAL HepG2 Assay for human Sterol Regulatory Element Binding (SREBP) (AID 2282962). As to conditions: HepG2 Attagene cis-factorial SREBP reporter, mRNA; actives raise or lower the signal. A digest of the protocol: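 Endogenous factor activity is measured in HepG2 through multiplexed reporter units under cis-element control. Following a 24 h incubation, reporter transcripts are reverse-transcribed, PCR-amplified and sized by capillary electrophoresis; activity is fitted in both directions relative to DMSO.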

Test [15] concerns the target Signal transducer and activator of transcription 3 (Homo sapiens) (UniProt P40763). Description: ATG_STAT3_CIS: Attagene CIS-FACTORIAL HepG2 Assay for human Signal Transducer and Activator of Transcription 3 (STAT3) (AID 2282963). The note with it: HepG2, Attagene cis-factorial STAT3 reporter transcription; actives raise or lower the signal. A digest of the protocol: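 Uses human liver HepG2 transiently carrying cis-regulated reporter transcription units. Following 24 h dosing, reporter mRNA induction was detected by RT-PCR and capillary electrophoresis, analysed bidirectionally versus DMSO.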

A short description of test [16]: ATG_TA_CIS: Attagene CIS-FACTORIAL HepG2 Assay for human TA Basal Promoter (AID 2282964). The note with it: HepG2 Attagene CIS-factorial TA basal promoter reporter; actives raise or lower the signal. A digest of the protocol: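 Steps: transfect HepG2 with MRTUs; dose 24 h; isolate RNA, DNase-treat, reverse-transcribe; PCR and FAM-label reporter cDNA; digest with HpaI 2h at 37 C; run capillary electrophoresis. Activity fitted both directions against DMSO.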

A short description of test [17]: ATG_TCF_b_cat_CIS: Attagene CIS-FACTORIAL HepG2 Assay for human T-Cell-Factor with beta-catenin (TCF/b-cat) (AID 2282965). As to conditions: HepG2 TCF/beta-catenin cis-reporter transcription, actives raise or lower the signal. A digest of the protocol: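 HepG2 cells transiently transfected with multiple cis-promoter-regulated reporter transcription units, so endogenous transcription factor activity is measured. Reporter mRNA read 24 hours after dosing by RT-PCR, fluorescent labelling and capillary electrophoresis; bidirectional fitting against DMSO.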

Test [18] in a line: ATG_PPRE_CIS: Attagene CIS-FACTORIAL HepG2 Assay for human Peroxisome Proliferator-activated Response Element (PPRE) (AID 2282958). The note with it: HepG2 PPRE cis-element reporter, Attagene transcription factor profiling; actives raise or lower the signal. A digest of the protocol: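 Measured endpoint: PPRE-controlled reporter mRNA, detected by RT-PCR and capillary electrophoresis fluorescence, from transiently transfected HepG2 cells 24 h after dosing. Curves fitted in both directions using DMSO baseline.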

A short description of test [19]: ATG_RORE_CIS: Attagene CIS-FACTORIAL HepG2 Assay for human RAR-related Orphan Receptor Element (RORE) (AID 2282959). The note with it: HepG2 Attagene cis-factorial RORE reporter, mRNA; actives raise or lower the signal. A digest of the protocol: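 Transiently transfected HepG2 reporter cells were treated 24 h. Reporter transcripts were detected by RT-PCR and capillary electrophoresis, with bidirectional fitting against DMSO.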

Values joined by “and” are separate entries in the source; they are usually repeats but may differ in a detail not shown here. Equal entries are not always repeated. Some structures have more than one record in an assay (separate samples or runs), and their calls can disagree. Active and inactive are the calls of the source. Rule for the calls: active = hit-call score of the fitted dose curve at least 0.9, where 1 is the maximum; inactive = score below 0.9.

As a reminder, the AC50 is the concentration giving half of the maximal activity seen.

Sequence of Bile acid receptor (Homo sapiens) (Q96RI1 whole entry, looked up): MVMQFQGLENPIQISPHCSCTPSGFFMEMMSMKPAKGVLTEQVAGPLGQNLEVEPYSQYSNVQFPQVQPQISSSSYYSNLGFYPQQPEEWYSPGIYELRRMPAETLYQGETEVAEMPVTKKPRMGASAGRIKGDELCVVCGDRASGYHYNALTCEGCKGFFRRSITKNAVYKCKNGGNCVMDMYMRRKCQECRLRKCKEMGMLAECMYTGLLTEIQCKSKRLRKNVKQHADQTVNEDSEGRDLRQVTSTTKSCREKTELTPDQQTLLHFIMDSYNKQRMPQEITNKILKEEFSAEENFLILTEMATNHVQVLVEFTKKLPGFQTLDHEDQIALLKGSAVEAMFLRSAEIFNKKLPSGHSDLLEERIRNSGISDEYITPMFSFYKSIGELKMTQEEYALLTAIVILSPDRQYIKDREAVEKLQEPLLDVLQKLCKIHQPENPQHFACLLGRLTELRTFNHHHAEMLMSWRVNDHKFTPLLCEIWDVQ
Sequence of Signal transducer and activator of transcription 3 (Homo sapiens) (P40763 whole entry, looked up): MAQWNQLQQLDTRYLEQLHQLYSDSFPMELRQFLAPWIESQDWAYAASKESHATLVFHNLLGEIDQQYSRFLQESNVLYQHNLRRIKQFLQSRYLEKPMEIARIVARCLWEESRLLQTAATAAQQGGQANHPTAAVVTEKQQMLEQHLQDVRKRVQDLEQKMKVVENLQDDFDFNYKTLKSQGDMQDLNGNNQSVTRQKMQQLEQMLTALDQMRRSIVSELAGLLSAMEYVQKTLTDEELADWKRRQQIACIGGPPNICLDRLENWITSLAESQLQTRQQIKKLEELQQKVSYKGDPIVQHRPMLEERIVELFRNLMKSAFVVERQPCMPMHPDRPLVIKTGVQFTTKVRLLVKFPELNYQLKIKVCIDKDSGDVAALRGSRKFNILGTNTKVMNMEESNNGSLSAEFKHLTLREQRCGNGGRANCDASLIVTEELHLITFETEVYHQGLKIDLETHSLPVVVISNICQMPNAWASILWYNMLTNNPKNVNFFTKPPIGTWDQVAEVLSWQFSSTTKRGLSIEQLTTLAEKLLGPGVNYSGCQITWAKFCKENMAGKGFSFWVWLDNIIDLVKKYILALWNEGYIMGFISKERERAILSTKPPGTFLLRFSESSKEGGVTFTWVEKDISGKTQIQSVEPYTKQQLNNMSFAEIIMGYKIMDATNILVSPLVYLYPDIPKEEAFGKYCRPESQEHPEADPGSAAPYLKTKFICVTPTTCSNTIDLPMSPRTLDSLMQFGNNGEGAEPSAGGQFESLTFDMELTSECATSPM
Sequence of Transcription factor Sp1 (Homo sapiens) (P08047 whole entry, looked up, the tested form may be a part): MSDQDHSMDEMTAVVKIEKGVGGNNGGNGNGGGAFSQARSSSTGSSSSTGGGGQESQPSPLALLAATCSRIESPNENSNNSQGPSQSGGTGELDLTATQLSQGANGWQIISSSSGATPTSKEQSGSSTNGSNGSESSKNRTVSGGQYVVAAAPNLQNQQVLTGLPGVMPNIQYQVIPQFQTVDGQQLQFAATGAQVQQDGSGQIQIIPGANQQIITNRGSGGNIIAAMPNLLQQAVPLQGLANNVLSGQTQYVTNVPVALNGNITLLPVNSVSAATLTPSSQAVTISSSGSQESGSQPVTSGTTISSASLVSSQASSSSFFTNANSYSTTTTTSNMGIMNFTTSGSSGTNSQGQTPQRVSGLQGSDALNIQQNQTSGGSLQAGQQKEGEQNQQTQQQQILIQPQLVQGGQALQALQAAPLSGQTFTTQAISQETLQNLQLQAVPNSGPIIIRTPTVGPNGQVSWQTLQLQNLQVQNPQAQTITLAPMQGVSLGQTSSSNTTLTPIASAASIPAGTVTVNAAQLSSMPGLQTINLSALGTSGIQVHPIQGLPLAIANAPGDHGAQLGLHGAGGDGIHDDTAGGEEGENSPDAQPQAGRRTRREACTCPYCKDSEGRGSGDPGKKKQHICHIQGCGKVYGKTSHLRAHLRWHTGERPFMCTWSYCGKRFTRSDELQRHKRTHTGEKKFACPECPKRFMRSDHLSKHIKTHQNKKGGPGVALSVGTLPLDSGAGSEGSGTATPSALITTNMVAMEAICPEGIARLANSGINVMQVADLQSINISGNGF
Sequence of Paired box protein Pax-6 (Homo sapiens) (P26367 whole entry, looked up): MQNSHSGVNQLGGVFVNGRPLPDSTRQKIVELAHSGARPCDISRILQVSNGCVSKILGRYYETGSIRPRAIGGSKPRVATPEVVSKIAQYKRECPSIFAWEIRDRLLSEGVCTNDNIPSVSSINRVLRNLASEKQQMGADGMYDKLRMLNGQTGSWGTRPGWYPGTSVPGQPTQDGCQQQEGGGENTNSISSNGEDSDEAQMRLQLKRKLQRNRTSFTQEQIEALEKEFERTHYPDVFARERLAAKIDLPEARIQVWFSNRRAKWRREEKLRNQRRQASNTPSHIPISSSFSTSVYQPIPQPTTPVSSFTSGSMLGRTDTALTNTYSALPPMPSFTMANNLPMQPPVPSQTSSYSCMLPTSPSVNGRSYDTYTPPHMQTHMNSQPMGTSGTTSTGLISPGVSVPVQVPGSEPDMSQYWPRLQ
Sequence of Heat shock factor protein 1 (Homo sapiens) (Q00613 whole entry, looked up, the tested form may be a part): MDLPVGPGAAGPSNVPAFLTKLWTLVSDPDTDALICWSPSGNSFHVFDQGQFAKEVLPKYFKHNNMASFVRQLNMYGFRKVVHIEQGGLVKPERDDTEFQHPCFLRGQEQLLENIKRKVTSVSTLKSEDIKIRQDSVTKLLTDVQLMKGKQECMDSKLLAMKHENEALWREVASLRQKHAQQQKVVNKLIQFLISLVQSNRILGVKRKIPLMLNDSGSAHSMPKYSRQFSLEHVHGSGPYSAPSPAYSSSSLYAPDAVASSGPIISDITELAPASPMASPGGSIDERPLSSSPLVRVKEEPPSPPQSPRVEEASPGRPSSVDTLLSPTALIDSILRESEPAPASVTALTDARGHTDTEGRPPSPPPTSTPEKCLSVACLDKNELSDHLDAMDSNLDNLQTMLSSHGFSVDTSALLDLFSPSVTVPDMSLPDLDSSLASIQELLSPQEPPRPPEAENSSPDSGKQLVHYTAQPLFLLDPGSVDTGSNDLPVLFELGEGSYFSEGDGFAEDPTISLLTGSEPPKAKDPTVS
Sequence of Hepatocyte nuclear factor 6 (Homo sapiens) (Q9UBC0 whole entry, looked up): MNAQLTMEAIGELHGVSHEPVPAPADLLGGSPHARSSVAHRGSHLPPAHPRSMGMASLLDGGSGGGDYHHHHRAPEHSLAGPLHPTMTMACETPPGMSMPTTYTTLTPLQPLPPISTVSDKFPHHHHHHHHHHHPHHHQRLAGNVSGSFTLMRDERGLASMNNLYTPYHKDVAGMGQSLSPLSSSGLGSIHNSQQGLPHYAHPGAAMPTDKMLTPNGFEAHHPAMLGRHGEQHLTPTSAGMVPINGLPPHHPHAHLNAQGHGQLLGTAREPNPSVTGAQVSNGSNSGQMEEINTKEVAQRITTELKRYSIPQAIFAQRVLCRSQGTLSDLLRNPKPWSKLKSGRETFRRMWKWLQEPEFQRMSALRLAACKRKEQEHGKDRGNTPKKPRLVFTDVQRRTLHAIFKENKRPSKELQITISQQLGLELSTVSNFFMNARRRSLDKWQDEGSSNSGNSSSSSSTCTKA

Consider `O=C(OCCCCCCOC(=O)c1ccccc1)c1ccccc1`, for which the result in test [1], in test [2], in test [3], in test [4], in [5] and in [6] was inactive. The result in test [7], in [8], in test [9], in test [10], in [11] and in test [12] was inactive. The compound was classed as inactive in test [13], in test [14], in test [15], in [16] and in test [17].

In the case of `CN1C(=O)N(c2ccccc2Br)Cc2cnc(Nc3ccc4c(c3)OCC(CO)O4)nc21` (stereo not given), the outcome in test [1], in test [2], in [3], in test [4], in [5] and in [6] was inactive. For the same compound, the outcome in [7], in test [10], in test [11], in test [12], in test [13] and in test [15] was inactive. The AC50 is 33.2 µM (active) in [8], 2.65 µM (active) in test [18] and 21.1 µM (active) in test [14].

In the case of `CC(C)(O)c1ccc(CNC(=O)c2cccnc2Oc2ccc3nonc3c2)cc1`, the outcome in [2], in [3], in test [4], in test [5], in [6] and in test [7] was inactive. For the same compound, the outcome in [8], in test [10], in [18], in test [19], in [12] and in test [13] was inactive. Moreover, the compound was called inactive in test [15] and in test [17]. Also, the AC50 in [9] was 33.4 µM (active); in test [11] it was 7.65 µM (active); in [14], 50.9 µM (active).

Turning to `O=C(O)Cc1cc(I)c(Oc2ccc(O)c(I)c2)c(I)c1`, the compound was called inactive in test [1], in test [2], in test [3], in test [4], in test [5] and in [6]. The result in test [9], in test [10], in test [12], in test [13], in [14] and in [15] was inactive. Besides, the compound was classed as inactive in [16]. The AC50 is 170 µM (active) [middle of 4 runs] in test [7]; 80.5 µM (active) [middle of 4 runs] in [8]; 26.3 µM (active) and 26.1 µM (active) and 7.66 µM (active) in test [11]; 11.4 µM (active) in test [14].

In the case of `CCCCCCCCCCCO`, the outcome in test [1], in [3], in test [4], in test [5], in test [6] and in [8] was inactive. Besides, the result in test [9], in test [10], in test [11], in test [18], in test [19] and in test [12] was inactive. For the same compound, the outcome in [13], in test [14] and in [15] was inactive.

For `CN(C[C@@H](CC[N+]12CCC(C3CCCCC3)(CC1)CC2)c1ccc(Cl)c(Cl)c1)C(=O)c1cc(C(F)(F)F)cc(C(F)(F)F)c1`, the result in [1], in test [2], in test [3], in [4], in test [5] and in [6] was inactive. Also, the outcome in test [7], in test [8], in test [9], in [10], in test [11] and in test [12] was inactive. For the same compound, the outcome in [13], in test [14], in test [15], in test [16] and in [17] was inactive.

In the case of `O=C1O[C@H]([C@@H](O)CO)C(O)=C1O`, the result in test [2], in test [3], in test [4], in [5], in test [6] and in [7] was inactive. Besides, the result in test [8], in test [9], in [10], in test [18], in test [12] and in test [13] was inactive. Besides, the compound was called inactive in test [14], in test [15], in test [16] and in test [17]. For the same compound, the AC50 in test [11] was 184 µM (active) and 54.4 µM (active).
